The supplement of paper PMC9950053
Where a name gives a salt, the structure may show the parent alone.

test system: Danio rerio larvae (5 dpf); test: combined upward orientation toward moving lines (periods 7-14) minus DMSO control (percentage points); higher = more orientation with moving lines than DMSO larvae; conditions: 10 µM; exposure time: 3 h pre-incubation + 3 h imaging
Description: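 Wild-type 5 dpf zebrafish larvae (n=48 per drug, 96-well plates, 28.5 °C) were exposed to Tocris FDA-approved library compounds at 10 µM (0.1% DMSO) for 3 h before and 3 h during imaging. Images were taken every 6 s during visual (moving coloured lines) and acoustic stimuli, and larvae were tracked with the DeepLabCut-based Z-LaP Tracker. Each behavioural measure is the treated-group mean minus the DMSO vehicle control mean (n=844), in percentage points. This mapping covers compounds with 4-character plate codes.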

SMILES	combined upward orientation toward moving lines
O=c1[nH]c2ccccc2n1C1CCN(CCCC(c2ccc(F)cc2)c2ccc(F)cc2)CC1 [Pimozide]	-5.82
CC(C)C[C@H]1C(=O)N2CCC[C@H]2[C@]2(O)O[C@](NC(=O)[C@@H]3C=C4c5cccc6[nH]c(Br)c(c56)C[C@H]4N(C)C3)(C(C)C)C(=O)N12 [Bromocriptine mesylate]	-39
COc1cc2c(cc1OC)C1CC(=O)C(CC(C)C)CN1CC2 (stereo unspecified) [Tetrabenazine]	-21.4
CN1C[C@H](C(=O)N[C@]2(C)O[C@@]3(O)[C@@H]4CCCN4C(=O)[C@H](Cc4ccccc4)N3C2=O)C[C@@H]2c3cccc4[nH]cc(c34)C[C@H]21 [Dihydroergotamine mesylate]	-20.6
C=CCN1C[C@H](C(=O)N(CCCN(C)C)C(=O)NCC)C[C@@H]2c3cccc4[nH]cc(c34)C[C@H]21 [Cabergoline]	-13.9
Cc1cccc([C@H](C)c2c[nH]cn2)c1C [Dexmedetomidine hydrochloride]	-0.0673
CC(O)(CS(=O)(=O)c1ccc(F)cc1)C(=O)Nc1ccc(C#N)c(C(F)(F)F)c1 (stereo unspecified) [Bicalutamide]	-2.4
N[C@@H]1C[C@H]1c1ccccc1 [Tranylcypromine hydrochloride]	1.03
CCN(C)C(=O)Oc1cccc([C@H](C)N(C)C)c1 [Rivastigmine tartrate]	-5.99
C=C1C[C@@H]2[C@H](CC[C@]3(C)C(=O)CC[C@@H]23)[C@@]2(C)C=CC(=O)C=C12 [Exemestane]	1.27
CC[C@@H](C(N)=O)N1CCCC1=O [Levetiracetam]	-2.84
